Reference: ChEMBL document CHEMBL3433997, “St. Jude Leishmania screening dataset” (2016)

What follows are compounds tested against Hexose transporter 1 (Plasmodium falciparum) (UniProt O97467) (assay: ST_JUDE_LEISH: Cytotoxicity at 2uM final concentration against transgenic Leishmania Mexicana promastigotes LmPfHT that are glucose transport deficient and complemented with the Plasmodium falciparum hexose transporter. Activity is measured by DNA content using SYBR green in vitro).
Type: functional

| Structure (SMILES) | inhibition |
| --- | --- |
| CNCCNCc1cccc(-c2ccc(-c3nc4cc(C(F)(F)F)ccc4[nH]3)cc2)c1 | 2.51% |
| O=C(Nc1ccc(S(=O)(=O)N2CCCCCC2)cc1)c1cc(-c2ccccc2O)n[nH]1 | 8.12% |
| Fc1cc(Cl)ccc1Nc1ccnc2cc(-c3ccc(CNCCN4CCOCC4)o3)ccc12 | 1.07% |
| O=S(=O)(Nc1cccc(CCN2CCC(N3CCCCC3)CC2)c1)c1cccc2ccccc12 | 2.76% |
| Cc1nc2ccc(Nc3nccc(-c4c(-c5cccc(NC(=O)c6c(F)cccc6F)c5)nn5ccccc45)n3)cc2nc1C | 4.37% |
| CC(C)(C)N1CCC(N(Cc2ccc(-c3ccc(C(F)(F)F)cc3)cc2)C(=O)Cn2c(CCc3cccc(F)c3F)cc(=O)c3ccccc32)CC1 | 0.14% |
| COc1cc2cc(-c3nc4ccccc4[nH]3)c(N)nc2cc1OC | 91.3% |
| COc1ccc(NC(=O)[C@H](CC(C)C)Nc2cc(C)nc(NCCc3ccc(F)cc3)n2)cc1 | 4.09% |
| Cc1ccc(CNC(=O)[C@H](Cc2ccccc2)Nc2cc(C)nc(NCC3CCCCC3)n2)cc1 | 4.57% |
| COc1ccccc1-c1nc2nc(N)nc(N)c2nc1-c1ccccc1OC | 1.25% |
| CN1CCCN(Cc2ccc(-c3cccc(NC(=O)c4ccc(C#N)cc4)c3)cc2)CC1 | 4.1% |
| Cc1ccccc1C1CCN(C2CCC(NC(=O)/C=C/c3ccc(C#N)cc3)CC2)CC1 (stereo not given) | 4.49% |
| Cc1cc(NC(=O)[C@H](CC2CCCCC2)Nc2ccc(C#N)c3ccccc23)ccc1F | 7.28% |
| O=C(Nc1ccc(-c2csc3nccn23)cc1)c1ccc(Cl)cc1 | 4.05% |
| CCOc1cc(CC)ccc1C1CCN(CCCCNC(=O)c2ccc(NC(=O)c3ccc(Cl)cc3)cc2)CC1 | 2.23% |
| CN(Cc1ccccc1)C1CCCN(c2cc(NC(=O)c3cccs3)ccn2)C1 (stereo not given) | -0.06% |
| CCc1ccc(CN2CCC(CNC(=O)c3cc(-c4cccc(F)c4)cs3)C2)cc1 (stereo not given) | 1.94% |
| COc1cc(C(=O)N2CCC(CCN3CCC4(CC3)CN(S(C)(=O)=O)c3ccccc34)CC2Cc2ccc(Cl)c(Cl)c2)cc(OC)c1OC (stereo not given) | 4.25% |
| O=C(Nc1cccc(-c2csc(-c3ccccc3)n2)c1)c1cccs1 | 2.57% |
| Cc1cc(=NN=Cc2ccc(Cl)cc2)c2cc(C(F)(F)F)ccc2[nH]1 | -4.87% |

| Structure (SMILES) | inhibition |
| --- | --- |
| CCN1CCN(c2cc(C)c3cc(NC(=O)c4ccc([N+](=O)[O-])c(C)c4)ccc3n2)CC1 | 5.06% |
| Cc1ccccc1C1CCN(c2ccc(C(=O)NC3CC3)cn2)CC1 | 1.26% |
| CC(=O)c1ccccc1OCCSc1nnc(Cc2cccs2)n1C1CCCCC1 | 2.09% |
| CN1CCN(c2nsc3ccc(-c4ccc(NC(=O)Nc5ccccc5)cc4)cc23)CC1 | 0.56% |
| CC(=O)Nc1ncc(C(=O)Nc2cccc(-c3ccc(-c4nc5cc(C(F)(F)F)ccc5[nH]4)s3)c2)s1 | 4.16% |
| CC(C)(CNCc1ccc(OC(F)(F)F)cc1)c1nc(-c2ccc(Cl)c(O)c2)c(-c2ccncc2)[nH]1 | 0.11% |
| CCCC(=O)Nc1ccc(OCCCCN(Cc2ccccc2C(F)(F)F)c2ccc(C(F)(F)F)c(C#N)c2)cc1 | 5.86% |
| CCCCN(CCCC)C(=N)c1cccc2c1CCCC2 | 3.35% |
| O=C(CSc1nccn1C1CCCCC1)Nc1cc(C(F)(F)F)ccc1Cl | 9.47% |
| CCOC(=O)c1nc(-c2cc(Cl)nc(Cl)c2)[nH]c1NC(=S)NCCCN1CCOCC1 | 1.96% |
| O=C(Nc1cccc(OC2CCN(Cc3ccccc3)CC2)c1)c1ccc(Cl)c(Cl)c1 | 1.85% |
| COc1ccc2nccc([C@@H](O)CN3CCC(NC(=O)c4cc5cccnc5[nH]4)CC3)c2c1 | 3.5% |
| COc1ccc2nccc([C@@H](O)CN3CCC(NCc4cc5c(Cl)cccc5[nH]4)CC3)c2c1 | 14.7% |
| Oc1cc2c(cc1CN1CCN(Cc3ccc(Cl)s3)CC1)CCC2 | 4.66% |
| Cc1cc2cc(-c3ccc(CN)cc3)ccc2nc1N | 1.71% |
| COc1ccc2nccc(N3CCC(NCc4ccc5c(n4)NC(=O)CS5)CC3)c2n1 | -0.14% |
| O=C(NC1CCN(Cc2ccccc2)CC1)c1cccc(-c2nc3ccc(Cl)cc3[nH]2)c1 | 2.61% |
| COc1ccc(-n2nc(C)c3c2NC(=O)CC3c2ccccc2OCc2ccccc2F)cc1 (stereo not given) | 11.4% |
| COc1ccc(-c2onc(C(F)(F)F)c2-c2ccc(Br)cc2)c(O)c1 | 2.27% |
| OC1(c2ccc(Br)cc2)CCN(C2CCN(Cc3ccccc3)CC2)CC1 | 6.01% |

These compounds were tested against Glucose transporter (Leishmania mexicana) (UniProt O61059) (assay: ST_JUDE_LEISH: Cytotoxicity at 2uM final concentration against transgenic Leishmania Mexicana promastigotes LmGT2 that are glucose transport deficient and complemented with the L. Mexicana glucose transporter 2. Activity is measured by DNA content using SYBR green in vitro).
Type: functional

| Structure (SMILES) | inhibition |
| --- | --- |
| CNCCNCc1cccc(-c2ccc(-c3nc4cc(C(F)(F)F)ccc4[nH]3)cc2)c1 | 2.03% |
| O=C(Nc1ccc(S(=O)(=O)N2CCCCCC2)cc1)c1cc(-c2ccccc2O)n[nH]1 | 8.68% |
| Fc1cc(Cl)ccc1Nc1ccnc2cc(-c3ccc(CNCCN4CCOCC4)o3)ccc12 | 0.9% |
| O=S(=O)(Nc1cccc(CCN2CCC(N3CCCCC3)CC2)c1)c1cccc2ccccc12 | 3.28% |
| Cc1nc2ccc(Nc3nccc(-c4c(-c5cccc(NC(=O)c6c(F)cccc6F)c5)nn5ccccc45)n3)cc2nc1C | -1.39% |
| CC(C)(C)N1CCC(N(Cc2ccc(-c3ccc(C(F)(F)F)cc3)cc2)C(=O)Cn2c(CCc3cccc(F)c3F)cc(=O)c3ccccc32)CC1 | 1.02% |
| COc1cc2cc(-c3nc4ccccc4[nH]3)c(N)nc2cc1OC | 67.3% |
| COc1ccc(NC(=O)[C@H](CC(C)C)Nc2cc(C)nc(NCCc3ccc(F)cc3)n2)cc1 | 3.65% |
| Cc1ccc(CNC(=O)[C@H](Cc2ccccc2)Nc2cc(C)nc(NCC3CCCCC3)n2)cc1 | 0.14% |
| COc1ccccc1-c1nc2nc(N)nc(N)c2nc1-c1ccccc1OC | 1.01% |
| CN1CCCN(Cc2ccc(-c3cccc(NC(=O)c4ccc(C#N)cc4)c3)cc2)CC1 | -1.1% |
| Cc1ccccc1C1CCN(C2CCC(NC(=O)/C=C/c3ccc(C#N)cc3)CC2)CC1 (stereo not given) | 5.03% |
| Cc1cc(NC(=O)[C@H](CC2CCCCC2)Nc2ccc(C#N)c3ccccc23)ccc1F | 1.62% |
| O=C(Nc1ccc(-c2csc3nccn23)cc1)c1ccc(Cl)cc1 | -0.28% |
| CCOc1cc(CC)ccc1C1CCN(CCCCNC(=O)c2ccc(NC(=O)c3ccc(Cl)cc3)cc2)CC1 | 4.97% |
| CN(Cc1ccccc1)C1CCCN(c2cc(NC(=O)c3cccs3)ccn2)C1 (stereo not given) | 0.5% |
| CCc1ccc(CN2CCC(CNC(=O)c3cc(-c4cccc(F)c4)cs3)C2)cc1 (stereo not given) | 1.42% |
| COc1cc(C(=O)N2CCC(CCN3CCC4(CC3)CN(S(C)(=O)=O)c3ccccc34)CC2Cc2ccc(Cl)c(Cl)c2)cc(OC)c1OC (stereo not given) | 3.27% |
| O=C(Nc1cccc(-c2csc(-c3ccccc3)n2)c1)c1cccs1 | 0.7% |
| Cc1cc(=NN=Cc2ccc(Cl)cc2)c2cc(C(F)(F)F)ccc2[nH]1 | 5.23% |

| Structure (SMILES) | inhibition |
| --- | --- |
| CCN1CCN(c2cc(C)c3cc(NC(=O)c4ccc([N+](=O)[O-])c(C)c4)ccc3n2)CC1 | 7.26% |
| Cc1ccccc1C1CCN(c2ccc(C(=O)NC3CC3)cn2)CC1 | 0.57% |
| CC(=O)c1ccccc1OCCSc1nnc(Cc2cccs2)n1C1CCCCC1 | 1.75% |
| CN1CCN(c2nsc3ccc(-c4ccc(NC(=O)Nc5ccccc5)cc4)cc23)CC1 | 0.99% |
| CC(=O)Nc1ncc(C(=O)Nc2cccc(-c3ccc(-c4nc5cc(C(F)(F)F)ccc5[nH]4)s3)c2)s1 | 3.18% |
| CC(C)(CNCc1ccc(OC(F)(F)F)cc1)c1nc(-c2ccc(Cl)c(O)c2)c(-c2ccncc2)[nH]1 | 6.94% |
| CCCC(=O)Nc1ccc(OCCCCN(Cc2ccccc2C(F)(F)F)c2ccc(C(F)(F)F)c(C#N)c2)cc1 | 5.58% |
| CCCCN(CCCC)C(=N)c1cccc2c1CCCC2 | 2.45% |
| O=C(CSc1nccn1C1CCCCC1)Nc1cc(C(F)(F)F)ccc1Cl | 7.3% |
| CCOC(=O)c1nc(-c2cc(Cl)nc(Cl)c2)[nH]c1NC(=S)NCCCN1CCOCC1 | 0.84% |
| O=C(Nc1cccc(OC2CCN(Cc3ccccc3)CC2)c1)c1ccc(Cl)c(Cl)c1 | 3.44% |
| COc1ccc2nccc([C@@H](O)CN3CCC(NC(=O)c4cc5cccnc5[nH]4)CC3)c2c1 | -0.32% |
| COc1ccc2nccc([C@@H](O)CN3CCC(NCc4cc5c(Cl)cccc5[nH]4)CC3)c2c1 | 2.34% |
| Oc1cc2c(cc1CN1CCN(Cc3ccc(Cl)s3)CC1)CCC2 | 1.82% |
| Cc1cc2cc(-c3ccc(CN)cc3)ccc2nc1N | -3.5% |
| COc1ccc2nccc(N3CCC(NCc4ccc5c(n4)NC(=O)CS5)CC3)c2n1 | 2.01% |
| O=C(NC1CCN(Cc2ccccc2)CC1)c1cccc(-c2nc3ccc(Cl)cc3[nH]2)c1 | 2.94% |
| COc1ccc(-n2nc(C)c3c2NC(=O)CC3c2ccccc2OCc2ccccc2F)cc1 (stereo not given) | 9.27% |
| COc1ccc(-c2onc(C(F)(F)F)c2-c2ccc(Br)cc2)c(O)c1 | 1.56% |
| OC1(c2ccc(Br)cc2)CCN(C2CCN(Cc3ccccc3)CC2)CC1 | 3.71% |
